{"source": "PubChem BioAssay (NCI)", "note": "Compounds without any hit were thinned out: in the full panel of roughly 83,000, 20% have a hit.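 Single-dose data. Exposure time 48 hours. Values below 10 considered active.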 The source made the active and inactive calls.", "data": [{"test_system": "MDA-MB-468 breast", "assay": "NCI-60 one-dose screen, 48 h (100 = growth as untreated, 0 = no growth, -100 = all killed)", "conditions": "10 µM unless noted", "values": [{"smiles": "O=Cc1nc2ccccc2[nH]1", "growth": "108% (inactive)"}, {"smiles": "CCCCC/C=C/C(=O)CCc1ccc(O)c(OC)c1", "growth": "65.8% (inactive)"}, {"smiles": "NS(=O)(=O)c1ccc(Nc2nc(N/N=C/c3ccc(F)cc3)nc(Nc3ccccc3)n2)cc1", "growth": "54.1% (inactive)"}]}]}
